Results as given in PubChem BioAssay AID1851 (National Center for Advancing Translational Sciences (NCATS), 2009).
Where “and” joins values, the source holds several entries; their conditions need not be identical. Equal entries are not always repeated. Screen size: about 16,000 compounds; about 4,000 (25%) were called active. Inconclusive results (about 26%) are left out. Calls come from the whole dose curve; as a rule, active = well fitted curve in the direction sought with a large enough effect; inconclusive = small, poorly fitted or top-dose-only effect, or effect the other way; inactive = no such curve, though single readings can be large or run the other way. A selection follows.

Molecular target: Cytochrome P450 2C9 (Homo sapiens) (UniProt P11712)
Sequence (P11712 whole entry, looked up): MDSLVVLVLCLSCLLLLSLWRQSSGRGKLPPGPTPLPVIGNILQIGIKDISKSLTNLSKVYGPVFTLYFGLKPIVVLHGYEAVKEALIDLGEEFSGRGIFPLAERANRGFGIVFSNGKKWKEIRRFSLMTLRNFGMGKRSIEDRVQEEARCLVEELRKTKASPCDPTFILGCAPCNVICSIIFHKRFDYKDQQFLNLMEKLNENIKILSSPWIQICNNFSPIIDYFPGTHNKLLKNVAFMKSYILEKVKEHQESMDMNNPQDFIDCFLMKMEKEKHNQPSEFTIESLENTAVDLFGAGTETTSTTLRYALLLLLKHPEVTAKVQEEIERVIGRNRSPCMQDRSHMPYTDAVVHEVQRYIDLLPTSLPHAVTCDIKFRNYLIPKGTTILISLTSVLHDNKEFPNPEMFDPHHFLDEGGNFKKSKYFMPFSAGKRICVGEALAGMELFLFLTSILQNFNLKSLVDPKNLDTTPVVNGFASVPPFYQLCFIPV
Test: Cytochrome panel assay with activity outcomes
Conditions: recombinant CYP, pro-luciferin dealkylation, luminescence, p450-cyp2c9; series mostly up to 57.1 µM; activity, negative = inhibition: at the top concentration
% is set by controls: 0 for no effect and ±100 for the full control effect.

| Structure (SMILES) | activity, negative = inhibition | AC50 |
| --- | --- | --- |
| Cc1cccc(CN2CCN(CC(=O)O)C2=O)c1 | -24.3% (inactive) | – |
| c1ccc(-c2noc(CSc3nnnn3C3CCCCC3)n2)cc1 | – | 3.55 µM (active) |
| CN1CCN(c2cc(-c3ccccc3C(F)(F)F)ncn2)CC1 | 4.29% [at 2.29 µM] (inactive) | – |
| CN1C2C=C(N(CCc3c[nH]c4ccccc34)C(=O)c3ccc(Cl)cc3)CC1CC2 (centres undefined) | – | 1.78 µM (active) |
| COc1ccc(O[C@H]2C=C[C@@H](c3ccccc3)O[C@H]2COC(=O)CC/C(C)=N/OCC[C@@H]2C=C[C@H](OC(C)=O)[C@H](COC(C)=O)O2)cc1 | – | 3.98 µM (active) |
| Cc1ccc(S(=O)(=O)CC#CCOC(=O)c2ccc([N+](=O)[O-])cc2)cc1 | – | 5.62 µM (active) |
| COc1ccccc1-c1nc(NCc2ccccc2)c2ccccc2n1 | 16.9% [at 2.29 µM] (inactive) | – |
| Nc1nc(-c2ccc3ccccc3c2)cc(-c2cc(-c3ccc4ccccc4c3)nc(N)n2)n1 | 8.18% [at 11.4 µM] (inactive) | – |
| CC(CCc1ccccc1)NS(=O)(=O)c1ccccc1 (centres undefined) | – | 3.98 µM (active) |
| Cc1cc(C)c2c(SCc3ccc(Cl)cc3Cl)nc(N)nc2n1 | -3.34% [at 11.4 µM] (inactive) | – |
| Cc1noc(C)c1C(=O)N1CCC2(CC1)CCN(C(c1ccccc1)c1ccccc1)CC2 | -8.71% (inactive) | – |
| Cc1c(Cl)c([N+](=O)[O-])nn1Cc1ccc(C(=O)N/N=C\c2cccc(Br)c2)o1 | – | 5.62 µM (active) |
| CC(C)(C[C@@]1(C)NC(=O)NC1=O)OCc1ccccc1 | 9.56% [at 11.4 µM] (inactive) | – |
| CNc1cc(NS(=O)(=O)c2ccc(N)cc2)nc(NC)n1 | – | 2 µM (active) |
| C=CCN=C1CC(C)(C)CC(=O)/C1=C(\O)c1ccccc1 | -17.3% (inactive) | – |
| COc1ccc(-n2c(=O)c(CCc3ccccc3)nc3cnc(N(C)C)nc32)cc1 | – | inactive |
| O=C(c1cnccn1)N1CCC[C@@]2(CCN(C(c3ccccc3)c3ccccc3)C2)C1 | -14.3% (inactive) | – |
| COc1ccccc1/C=C/C=N/N1CCN(Cc2cccc3ccccc23)CC1 | 25.5% (inactive) | – |
| CCN1C(=O)[C@H]2[C@H]3[C@H](O)[C@H](O)C/C(=N/OC[C@@H](O)COCc4ccco4)[C@@H]3CC[C@@H]2C1=O | 21.5% [at 11.4 µM] (inactive) and 18.6% [at 11.4 µM] (inactive) | – |
| N[C@H](C(=O)O)C1[C@H](C(=O)O)[C@H]1C(=O)O (some centres undefined) | -16.8% (inactive) | – |
| Cc1noc(C)c1-c1nc(N2CCOCC2)c2ccccc2n1 | 4.41% [at 2.29 µM] (inactive) | – |

| Structure (SMILES) | activity, negative = inhibition | AC50 |
| --- | --- | --- |
| Cc1ccc(/C=N/n2c(-c3cccs3)n[nH]c2=S)cc1 | – | 1.58 µM (active) |
| CC(=O)c1c(N2CCC(C(N)=O)CC2)nc(=S)n(-c2ccccc2)c1C | -23.7% (inactive) | – |
| O=C(CSc1ncccn1)Nc1ccc(S(=O)(=O)N2CCCCC2)cc1 | – | 7.94 µM (active) |
| COc1ccccc1-c1nc(N(C)Cc2ccco2)c2ccccc2n1 | -7.62% [at 2.29 µM] (inactive) | – |
| CC(=O)C1=C(O)C=C(c2ccco2)CC1c1ccco1 (centres undefined) | – | 7.94 µM (active) |
| CCn1c(N)nc2ccccc21 | -20% (inactive) | – |
| COc1cc(-c2nnc(SCC(=O)Nc3ccc4c(c3)OCCO4)o2)cc(OC)c1OC | – | 1.41 µM (active) |
| Cc1ccc2nc(SCC(=O)Nc3nnc(SCC(N)=O)s3)[nH]c2c1 | – | 11.2 µM (active) |
| COc1ccc(C(O)P(=O)(OC(C)C)OC(C)C)cc1OC (centres undefined) | – | 7.94 µM (active) |
| CCNC(=S)NNC(=O)c1cc(CC(C)C)nc2ccccc12 | – | 2.82 µM (active) |
| COc1cc(OC)c(C(=O)CCCCN2CCC3(CC2)NC(=O)NC3=O)cc1NS(=O)(=O)c1ccc(C(F)(F)F)cc1 | 22.9% (inactive) | – |
| CCNc1ncc2nc(-c3cccs3)c(=O)n(Cc3cccc(OC)c3)c2n1 | -11% (inactive) | – |
| Cc1ccc(C(=O)C2CCNCC2)cc1 | -7.02% (inactive) | – |
| CCOC(=O)C(C(=O)NCc1ccc(C)cc1)c1ncc(C(F)(F)F)cc1Cl (centres undefined) | 10.8% (inactive) | – |
| O=C(O)/C=C\C(=O)Nc1ccccn1 | 25.1% [at 11.4 µM] (inactive) | – |
| CC(=O)NNC(=O)C(O)(c1ccccc1)c1ccccc1 | -3.75% (inactive) | – |
| COCCn1c(=O)c(-c2ccc(F)cc2)nc2cncnc21 | -8.81% (inactive) | – |
| ClC(=Nc1cccc2ccccc12)N(c1ccccc1)c1ccccc1 | – | 3.16 µM (active) |
| O=C1C2[C@@H](c3ccccc3)N[C@@H](c3ccccc3)C1[C@H](c1ccccc1)N[C@H]2c1ccccc1 | -3.9% [at 11.4 µM] (inactive) | – |
| O=C(Nc1ccc(S(=O)(=O)N2CCOCC2)cc1)c1ccc(CN2CCc3ccccc3C2)cc1 | – | 8.91 µM (active) |
| CS(=O)(=O)N1CCC2(CC1)CN(Cc1cc(C(F)(F)F)cc(C(F)(F)F)c1)C2 | 11.6% (inactive) | – |

| Structure (SMILES) | activity, negative = inhibition | AC50 |
| --- | --- | --- |
| COc1ccccc1N1CCN(c2nc(-c3ccccc3)cc(C(F)(F)F)n2)CC1 | – | 5.62 µM (active) |
| CC(=O)Nc1ccc(S(=O)(=O)N2CCC(N(C)CCC(C)C)CC2)cc1 | -20.5% (inactive) | – |
| NC(=S)Nc1ccc(Oc2ccc(NC(N)=S)cc2)cc1 | – | 7.08 µM (active) |
| CCOC(=O)NC(=O)CSc1nc2ccc(OCC)cc2[nH]1 | -28.6% (inactive) | – |
| N#Cc1cccc(NC(=O)N2CCCC3(CCN(C(=O)c4cnccn4)CC3)C2)c1 | 3.77% (inactive) | – |
| C/C(CCN1CCCCc2nc(C)c(C)cc21)=N\O[C@@H](C)c1cc(-c2c(C)cc(C)cc2C)no1 | – | 2.51 µM (active) |
| Nc1nc(Br)c2ccccc2c1-c1ccc(F)cc1 | -33.3% (inactive) | – |
| Cc1ccc(-c2csc(N3CCC(NS(=O)(=O)c4ccc5c(c4)OCCO5)CC3)n2)cc1 | – | 3.55 µM (active) |
| CCOC(=O)C(=CNCC(=O)O)C(=O)OCC | -3.32% (inactive) | – |
| C/C(=N\[N+](C)(C)C)c1ccc(C)c(C)c1 | 13% [at 11.4 µM] (inactive) | – |
| Cc1noc(C)c1-c1ccc2ncnc(NCc3cccs3)c2c1 | -7.45% [at 2.29 µM] (inactive) | – |
| O=c1c(-c2cccs2)nc2cncnc2n1-c1ccccc1 | – | 10 µM (active) |
| Cc1ccc(OCCOCCn2ccnc2)c(Br)c1 | – | 0.501 µM (active) |
| O=C(c1cc(-c2ccncc2)nc2ccccc12)N1CCN(c2ccc(N3CCOCC3)nn2)CC1 | – | 1.26 µM (active) |
| Cc1ccc(CSC(N)=Nc2ccccc2)cc1C | 7.44% [at 11.4 µM] (inactive) | – |
| O=C(O)/C(=C\c1ccccc1)c1ccccc1 | -20.6% [at 11.4 µM] (inactive) | – |
| FC(F)(F)c1ccccc1-c1ccc2ncnc(N3CCOCC3)c2c1 | -28.6% [at 2.29 µM] (inactive) | – |
| CN(C)Cc1ccccc1-c1nccc(NC2CC2)n1 | 5.88% [at 2.29 µM] (inactive) | – |
| CC1CCN(C(=O)CSc2nc3cccnc3n2C)CC1 | – | inactive |
| Cc1c(Cl)cccc1Nc1ccccc1C(=O)O | – | 3.16 µM (active) |
| Cc1ccc(CN2CC34C=CC(O3)C(C(=O)NCc3ccco3)C4C2=O)cc1 (centres undefined) | -20.2% (inactive) | – |

| Structure (SMILES) | activity, negative = inhibition | AC50 |
| --- | --- | --- |
| O=C(CSc1nc2nc(-c3cccs3)cc(C(F)(F)F)c2c(=O)[nH]1)NCc1ccco1 | – | 0.631 µM (active) |
| CCCN1C(=O)/C(=C/c2ccc(C)s2)SC1=Nc1ccc(OC)cc1 | – | 7.94 µM (active) |
| Cc1ccc(NC2c3ncccc3C(=O)N2Cc2ccc(F)cc2)cc1 (centres undefined) | – | 15.8 µM (active) |
| Cc1cc2ccccc2n1CCNC(=O)C1CCCC1 | -42.8% (inactive) | – |
| c1ccc(CCN2CCN=C2Cc2ccccc2)cc1 | -8.28% [at 11.4 µM] (inactive) | – |
| Cc1ccc(OCC(=O)N/N=C\c2c(C)n(C)c3ccccc23)c([N+](=O)[O-])c1 | – | inactive |
| Clc1ccc(-c2nc3ncccn3c2Nc2ccc3c(c2)OCCO3)cc1 | – | 4.47 µM (active) |
| Cc1[nH]n(C(C)(C)C)c(=O)c1Sc1ccccc1 | – | 7.08 µM (active) |
| Cc1sc(N)c(C(=O)c2cccc(C(F)(F)F)c2)c1C | 21.8% (inactive) | – |
| COc1ccc2c(c1)-c1ccccc1S(=O)(=O)N2C | – | 14.1 µM (active) |
| Cc1ccc(/C=N/NC(=O)c2cccs2)cc1[N+](=O)[O-] | – | 3.98 µM (active) |
| Fc1ccc(CSc2ncnc3sc4c(c23)CCCC4)cc1 | – | 11.2 µM (active) |
| CCOC(=O)c1c(-c2ccccc2)csc1NC(=O)c1cccc(N2C(=O)CCC2=O)c1 | – | 0.316 µM (active) |
| CCN(CC)CCNC(=O)C(C)c1nn(C)c(=O)c2ccccc12 (centres undefined) | -0.184% (inactive) | – |
| CCCc1nnc(SCC(=O)N2CCCCC2)n1CC1CCCO1 (centres undefined) | 16.6% (inactive) | – |
| O=C(Nc1cccnc1Cl)C1c2ccccc2Oc2ccccc21 | – | 1.12 µM (active) |
| Nc1nc(SCc2ccccc2Cl)cc(C(=O)O)n1 | 0.0938% [at 11.4 µM] (inactive) | – |
| Cc1ccc(C(=O)N/N=C\c2ccc[nH]2)cc1[N+](=O)[O-] | -14.6% (inactive) | – |
| Cn1c(-c2ccccc2)cnc1N | 5.03% (inactive) | – |
| CN(C)CC/C=C1\c2ccccc2CSc2ccccc21 | 1.47% [at 25.6 µM] (inactive) | – |
| NCCNS(=O)(=O)c1ccc(N)cc1 | -0.285% [at 11.4 µM] (inactive) | – |
